Results reported in ChEMBL document CHEMBL1961873, “Compounds: GSK PKIS; Assays: Nanosyn kinase panel” (2012).

Key:
[1] = target: Tyrosine-protein kinase Fyn (Homo sapiens) (UniProt P06241); conditions: at 1 µM
[2] = target: Tyrosine-protein kinase HCK (Homo sapiens) (UniProt P08631); conditions: at 0.1 µM
[3] = target: Tyrosine-protein kinase HCK (Homo sapiens) (UniProt P08631); conditions: at 1 µM
[4] = target: Insulin-like growth factor 1 receptor (Homo sapiens) (UniProt P08069); conditions: at 0.1 µM
[5] = target: Insulin-like growth factor 1 receptor (Homo sapiens) (UniProt P08069); conditions: at 1 µM
[6] = target: Insulin receptor (Homo sapiens) (UniProt P06213); conditions: at 0.1 µM
[7] = target: Insulin receptor (Homo sapiens) (UniProt P06213); conditions: at 1 µM
[8] = target: Insulin receptor-related protein (Homo sapiens) (UniProt P14616); conditions: at 0.1 µM
[9] = target: Insulin receptor-related protein (Homo sapiens) (UniProt P14616); conditions: at 1 µM
[10] = target: T1, Tyrosine-protein kinase ITK/TSK (Homo sapiens) (UniProt Q08881); conditions: at 0.1 µM;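 note: mean percent inhibition of ITK from the GSK PKIS screen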
T1 sequence (whole entry): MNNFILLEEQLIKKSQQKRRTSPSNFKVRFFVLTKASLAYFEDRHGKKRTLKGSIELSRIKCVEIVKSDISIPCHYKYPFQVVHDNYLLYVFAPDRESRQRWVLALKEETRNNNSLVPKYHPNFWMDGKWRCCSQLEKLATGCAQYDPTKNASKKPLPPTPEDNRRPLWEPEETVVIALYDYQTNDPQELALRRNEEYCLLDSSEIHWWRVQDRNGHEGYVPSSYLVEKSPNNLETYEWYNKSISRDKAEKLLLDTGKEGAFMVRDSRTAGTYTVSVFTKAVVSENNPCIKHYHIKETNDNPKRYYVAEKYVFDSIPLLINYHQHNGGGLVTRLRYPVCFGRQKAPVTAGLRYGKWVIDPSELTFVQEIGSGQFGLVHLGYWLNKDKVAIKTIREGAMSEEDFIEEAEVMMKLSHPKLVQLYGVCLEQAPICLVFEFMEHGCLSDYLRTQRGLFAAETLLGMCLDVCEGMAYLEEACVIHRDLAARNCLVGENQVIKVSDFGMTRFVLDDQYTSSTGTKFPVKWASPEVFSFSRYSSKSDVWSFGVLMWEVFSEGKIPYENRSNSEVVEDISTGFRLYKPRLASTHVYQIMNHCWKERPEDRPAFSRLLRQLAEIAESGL

Insulin-like growth factor 1 receptor (Homo sapiens), sequence (P08069 31-736 limits assumed): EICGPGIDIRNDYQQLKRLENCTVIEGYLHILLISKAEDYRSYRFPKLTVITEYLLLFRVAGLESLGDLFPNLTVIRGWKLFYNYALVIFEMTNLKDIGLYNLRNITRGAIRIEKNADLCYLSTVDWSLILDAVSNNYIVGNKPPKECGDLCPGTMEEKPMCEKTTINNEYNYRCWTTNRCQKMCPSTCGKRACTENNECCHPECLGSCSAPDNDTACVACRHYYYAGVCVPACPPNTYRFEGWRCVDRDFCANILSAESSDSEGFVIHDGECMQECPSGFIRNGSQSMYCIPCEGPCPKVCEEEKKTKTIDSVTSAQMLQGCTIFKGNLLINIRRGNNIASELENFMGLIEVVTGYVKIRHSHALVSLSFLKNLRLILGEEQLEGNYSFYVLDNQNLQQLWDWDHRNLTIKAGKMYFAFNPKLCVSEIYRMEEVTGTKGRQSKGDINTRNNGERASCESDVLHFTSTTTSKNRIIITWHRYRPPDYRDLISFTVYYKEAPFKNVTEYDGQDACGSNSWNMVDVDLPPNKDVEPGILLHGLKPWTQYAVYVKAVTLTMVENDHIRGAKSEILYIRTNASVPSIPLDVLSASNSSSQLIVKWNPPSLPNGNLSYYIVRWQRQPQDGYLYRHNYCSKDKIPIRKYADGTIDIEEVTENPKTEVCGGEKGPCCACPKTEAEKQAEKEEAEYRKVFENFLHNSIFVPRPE
Insulin-like growth factor 1 receptor (Homo sapiens), sequence (P08069 741-1367 limits assumed): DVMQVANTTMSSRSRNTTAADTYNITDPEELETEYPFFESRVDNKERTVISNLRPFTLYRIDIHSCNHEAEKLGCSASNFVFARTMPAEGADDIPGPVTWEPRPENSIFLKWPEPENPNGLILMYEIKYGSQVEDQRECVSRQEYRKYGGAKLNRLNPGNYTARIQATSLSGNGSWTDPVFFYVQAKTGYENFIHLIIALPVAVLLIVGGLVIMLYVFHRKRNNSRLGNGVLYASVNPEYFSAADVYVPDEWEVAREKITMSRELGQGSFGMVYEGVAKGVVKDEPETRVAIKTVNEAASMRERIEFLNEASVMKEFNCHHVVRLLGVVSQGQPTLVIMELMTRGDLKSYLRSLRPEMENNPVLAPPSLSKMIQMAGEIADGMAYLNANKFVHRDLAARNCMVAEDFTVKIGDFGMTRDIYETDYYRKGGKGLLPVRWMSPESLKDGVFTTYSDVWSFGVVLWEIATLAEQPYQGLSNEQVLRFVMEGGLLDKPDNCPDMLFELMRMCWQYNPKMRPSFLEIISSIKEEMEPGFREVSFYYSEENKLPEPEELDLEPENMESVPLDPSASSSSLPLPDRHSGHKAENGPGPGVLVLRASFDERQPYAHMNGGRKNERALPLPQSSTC
Insulin receptor (Homo sapiens), sequence (P06213 28-758 limits assumed): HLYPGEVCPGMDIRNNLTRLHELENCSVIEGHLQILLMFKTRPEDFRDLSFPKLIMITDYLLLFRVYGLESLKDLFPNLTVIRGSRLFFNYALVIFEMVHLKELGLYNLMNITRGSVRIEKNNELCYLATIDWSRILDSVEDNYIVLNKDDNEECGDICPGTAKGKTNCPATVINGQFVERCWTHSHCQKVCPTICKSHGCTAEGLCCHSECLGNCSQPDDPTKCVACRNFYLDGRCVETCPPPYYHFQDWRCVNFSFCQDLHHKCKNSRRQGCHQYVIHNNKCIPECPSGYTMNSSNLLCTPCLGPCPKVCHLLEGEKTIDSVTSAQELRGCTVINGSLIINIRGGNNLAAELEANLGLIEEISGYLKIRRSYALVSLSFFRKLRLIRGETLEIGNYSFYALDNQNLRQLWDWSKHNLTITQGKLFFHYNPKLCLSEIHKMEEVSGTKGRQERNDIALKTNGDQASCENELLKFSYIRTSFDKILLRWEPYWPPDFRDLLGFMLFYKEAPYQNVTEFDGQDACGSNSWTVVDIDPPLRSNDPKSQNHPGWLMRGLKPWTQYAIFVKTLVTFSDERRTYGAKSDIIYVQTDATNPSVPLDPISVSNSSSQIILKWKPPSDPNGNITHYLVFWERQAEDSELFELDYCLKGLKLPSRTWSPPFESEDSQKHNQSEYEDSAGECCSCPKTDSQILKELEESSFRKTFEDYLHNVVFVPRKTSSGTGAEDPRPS
Insulin receptor (Homo sapiens), sequence (P06213 763-1382 limits assumed): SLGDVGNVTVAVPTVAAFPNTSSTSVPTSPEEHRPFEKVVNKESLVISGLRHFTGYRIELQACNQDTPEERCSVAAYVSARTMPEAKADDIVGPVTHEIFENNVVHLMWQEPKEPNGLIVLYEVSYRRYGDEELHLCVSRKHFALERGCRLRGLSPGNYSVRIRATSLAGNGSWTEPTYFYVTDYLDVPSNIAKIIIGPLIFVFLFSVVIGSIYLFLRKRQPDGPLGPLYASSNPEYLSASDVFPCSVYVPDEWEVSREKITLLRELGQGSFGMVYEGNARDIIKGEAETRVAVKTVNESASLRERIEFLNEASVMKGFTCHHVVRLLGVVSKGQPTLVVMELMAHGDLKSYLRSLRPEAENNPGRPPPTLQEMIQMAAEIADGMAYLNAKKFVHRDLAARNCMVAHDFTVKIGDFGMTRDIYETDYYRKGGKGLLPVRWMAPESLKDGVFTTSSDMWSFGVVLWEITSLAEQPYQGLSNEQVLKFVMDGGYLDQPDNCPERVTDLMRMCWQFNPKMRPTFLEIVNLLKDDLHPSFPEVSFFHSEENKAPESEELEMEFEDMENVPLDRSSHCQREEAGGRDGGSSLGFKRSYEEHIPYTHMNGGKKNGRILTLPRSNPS
Tyrosine-protein kinase Fyn (Homo sapiens), sequence (P06241 2-537 limits assumed): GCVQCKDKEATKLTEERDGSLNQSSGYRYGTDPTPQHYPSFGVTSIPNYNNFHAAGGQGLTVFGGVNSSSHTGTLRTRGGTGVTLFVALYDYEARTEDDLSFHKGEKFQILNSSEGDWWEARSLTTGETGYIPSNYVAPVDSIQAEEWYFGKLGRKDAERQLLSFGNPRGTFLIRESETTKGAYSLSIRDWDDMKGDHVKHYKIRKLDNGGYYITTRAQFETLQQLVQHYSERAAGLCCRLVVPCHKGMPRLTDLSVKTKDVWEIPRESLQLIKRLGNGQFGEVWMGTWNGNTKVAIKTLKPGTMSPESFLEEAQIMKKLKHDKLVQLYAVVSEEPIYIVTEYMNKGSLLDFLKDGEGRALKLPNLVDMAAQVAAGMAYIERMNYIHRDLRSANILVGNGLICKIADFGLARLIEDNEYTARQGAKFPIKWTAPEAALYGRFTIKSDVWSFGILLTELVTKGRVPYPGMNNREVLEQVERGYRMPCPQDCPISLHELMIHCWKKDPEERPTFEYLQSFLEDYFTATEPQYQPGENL
Tyrosine-protein kinase HCK (Homo sapiens), sequence (P08631 2-526 limits assumed): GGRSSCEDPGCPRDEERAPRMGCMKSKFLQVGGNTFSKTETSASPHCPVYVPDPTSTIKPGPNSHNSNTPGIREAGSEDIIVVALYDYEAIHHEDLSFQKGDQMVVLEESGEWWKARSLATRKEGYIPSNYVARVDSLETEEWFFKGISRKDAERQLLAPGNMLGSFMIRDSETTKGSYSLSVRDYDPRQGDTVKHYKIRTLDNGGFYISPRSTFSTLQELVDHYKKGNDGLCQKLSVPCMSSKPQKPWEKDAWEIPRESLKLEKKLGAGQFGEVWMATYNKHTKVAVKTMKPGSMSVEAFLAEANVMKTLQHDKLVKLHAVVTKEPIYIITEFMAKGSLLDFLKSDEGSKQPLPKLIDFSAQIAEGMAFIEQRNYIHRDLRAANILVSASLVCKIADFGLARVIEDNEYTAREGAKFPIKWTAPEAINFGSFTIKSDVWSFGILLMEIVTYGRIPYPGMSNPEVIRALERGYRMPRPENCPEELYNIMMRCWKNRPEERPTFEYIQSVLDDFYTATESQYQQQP
Insulin receptor-related protein (Homo sapiens), sequence (P14616 27-742 limits assumed): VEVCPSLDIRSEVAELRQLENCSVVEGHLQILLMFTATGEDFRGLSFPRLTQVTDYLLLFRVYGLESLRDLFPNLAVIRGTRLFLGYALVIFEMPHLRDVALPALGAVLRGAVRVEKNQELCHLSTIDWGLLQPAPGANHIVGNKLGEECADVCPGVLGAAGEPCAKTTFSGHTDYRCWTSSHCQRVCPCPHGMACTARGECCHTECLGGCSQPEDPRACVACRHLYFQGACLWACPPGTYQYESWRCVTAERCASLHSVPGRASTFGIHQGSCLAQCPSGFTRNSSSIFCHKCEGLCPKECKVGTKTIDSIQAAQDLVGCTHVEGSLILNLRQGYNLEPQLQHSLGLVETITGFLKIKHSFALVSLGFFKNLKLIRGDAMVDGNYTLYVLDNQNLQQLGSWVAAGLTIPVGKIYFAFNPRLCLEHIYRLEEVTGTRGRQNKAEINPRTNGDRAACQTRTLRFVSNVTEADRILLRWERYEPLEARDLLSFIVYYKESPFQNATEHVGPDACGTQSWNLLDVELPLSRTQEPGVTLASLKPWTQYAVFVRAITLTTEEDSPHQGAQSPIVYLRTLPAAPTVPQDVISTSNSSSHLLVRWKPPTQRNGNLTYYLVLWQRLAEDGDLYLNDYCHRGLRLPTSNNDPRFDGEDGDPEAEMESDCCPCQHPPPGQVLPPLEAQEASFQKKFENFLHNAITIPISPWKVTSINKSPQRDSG
Insulin receptor-related protein (Homo sapiens), sequence (P14616 747-1297 limits assumed): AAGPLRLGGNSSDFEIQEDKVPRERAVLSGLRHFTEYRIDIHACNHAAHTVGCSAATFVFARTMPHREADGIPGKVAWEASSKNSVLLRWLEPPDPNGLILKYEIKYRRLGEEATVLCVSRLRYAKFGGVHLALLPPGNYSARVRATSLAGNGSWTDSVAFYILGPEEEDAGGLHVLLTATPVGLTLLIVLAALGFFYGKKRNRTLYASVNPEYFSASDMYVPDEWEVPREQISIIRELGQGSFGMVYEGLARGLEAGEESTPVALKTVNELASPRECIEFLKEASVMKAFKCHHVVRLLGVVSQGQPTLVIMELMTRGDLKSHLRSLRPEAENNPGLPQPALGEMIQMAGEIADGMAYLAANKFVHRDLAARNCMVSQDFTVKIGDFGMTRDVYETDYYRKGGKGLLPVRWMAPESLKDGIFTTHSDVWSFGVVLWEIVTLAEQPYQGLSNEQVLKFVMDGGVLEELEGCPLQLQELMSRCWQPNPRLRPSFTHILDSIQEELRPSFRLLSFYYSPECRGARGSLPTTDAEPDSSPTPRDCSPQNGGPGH

| Compound | inhibition [1] [%] | inhibition [2] [%] | inhibition [3] [%] | inhibition [4] [%] | inhibition [5] [%] | inhibition [6] [%] | inhibition [7] [%] | inhibition [8] [%] | inhibition [9] [%] | inhibition [10] [%] |
| --- | --- | --- | --- | --- | --- | --- | --- | --- | --- | --- |
| CCn1c(-c2nonc2N)nc2cncc(C(=O)N3CCNCC3)c21 | 2.87 | 6.76 | 9.25 | 8.86 | 9.25 | 10.5 | 9.41 | 4.06 | 6.22 | 2.63 |
| CCCN1CCC(Oc2cc(Nc3nc(Nc4cccc(F)c4C(N)=O)c4cc[nH]c4n3)c(OC)cc2Cl)CC1 | 3.01 | 4.1 | 7.31 | 57.2 | 91.8 | 64 | 88 | 4.74 | 37.6 | 0.65 |
| Cn1cc(C=C2C(=O)Nc3cccnc32)c2ccccc21 | 15.4 | 6.56 | 42.1 | 1.72 | 8.98 | 3.49 | 20.1 | 0.41 | 1.8 | 2.56 |
| CC1=C(C(=O)Nc2ccc3[nH]ncc3c2)C(c2ccc(F)cc2)NC(=O)N1 (stereo not given) | 4.69 | 3.04 | 2.81 | 9.13 | 8.59 | 4.97 | 4.22 | 0.88 | 0.72 | 0.65 |
| Cc1cccc(-c2n[nH]cc2-c2ccc3ncccc3n2)n1 | 6.38 | 0.57 | 5.58 | 1.27 | -0.01 | -0.03 | 2.58 | -0.57 | -0.38 | 0.38 |
| COc1cc(C=NNc2ncnc3c2cnn3-c2ccccc2)ccc1O | 47.5 | 8.92 | 41.6 | 1.72 | 3.81 | 3.42 | 2.58 | 3.25 | 2.41 | 1.47 |
| CN(C)c1cc2c(Nc3ccc4nc(Cc5ccccc5)[nH]c4c3)ncnc2cn1 | 27.7 | 11.5 | 30.6 | 6.59 | 11.5 | 7.56 | 8.05 | 3.36 | 4.95 | 1.45 |
| CNC(=O)c1cncc(/C=C/c2c(Cl)cccc2Cl)c1 | 15.1 | 11.6 | 44.9 | -8.06 | -3 | 3.59 | 2.79 | 2.44 | 2.34 | -1.98 |
| N#Cc1c(NC(=O)c2cccc3ccccc23)sc2c1CCCC2 | 4.04 | 4.79 | 6.4 | 1.59 | 2.51 | 5.97 | 6.62 | 0.81 | 1.11 | 1.77 |
| CCn1c(-c2nonc2N)nc2ccncc21 | -0.65 | 3.79 | 3.12 | -0.2 | 1.25 | 3.48 | 5.38 | -0.17 | -0.42 | 0.26 |
| CCn1c(-c2nonc2N)nc2c(C#CC(C)(C)O)nc(CN3CCCC3)cc21 | 3.44 | -1.79 | 2.1 | -0.3 | -1.42 | 0.13 | -0.45 | -1.19 | -0.92 | 0.22 |
| NS(=O)(=O)c1cccc(-c2ccc3c(NC(=O)C4CC4)n[nH]c3c2)c1 | 2.4 | -0.53 | 1.86 | -0.13 | 3.51 | 3.15 | -0.25 | -2.37 | -1.21 | -0.53 |
| CS(=O)(=O)CCNCc1ccc(-c2ccc3ncnc(Nc4ccc(OCc5cccc(F)c5)c(C(F)(F)F)c4)c3c2)o1 | 2.37 | 5.21 | 4.98 | 0.07 | 1.69 | 5.7 | 6.44 | 3.1 | 2.55 | 1.12 |
| COc1cc(C)c(NC(=O)CN(C)C)cc1Nc1nc(Nc2cccc(F)c2C(N)=O)c2cc[nH]c2n1 | 2.42 | 4.13 | 3.71 | 93.6 | 95.5 | 99.9 | 99.9 | 90.8 | 97.7 | 1.36 |
| Nc1ncnc2occ(-c3ccc(NC(=O)Nc4cc(C(F)(F)F)cc(C(F)(F)F)c4)cc3)c12 | 10.3 | 6.07 | 27.1 | 1.24 | 7.12 | -4.81 | 6.05 | 5.56 | 2.23 | 1.65 |
| CC(C)=Cc1cccc2c1/C(=N/Nc1ccc(S(N)(=O)=O)cc1)C(=O)N2 | 27.3 | 2.33 | 21.4 | 2.45 | 8.58 | 1.28 | 13.6 | 1.95 | 2.95 | 0.64 |
| COc1ccc2cc(-c3c(-c4ccncc4)nc(-c4ccc([S+](C)[O-])cc4)n3C)ccc2c1 (stereo not given) | 2.67 | 4.09 | 6.94 | 1.13 | 0.1 | -0.81 | 3.26 | 1.09 | 1.11 | 1.06 |

| Compound | inhibition [1] [%] | inhibition [2] [%] | inhibition [3] [%] | inhibition [4] [%] | inhibition [5] [%] | inhibition [6] [%] | inhibition [7] [%] | inhibition [8] [%] | inhibition [9] [%] | inhibition [10] [%] |
| --- | --- | --- | --- | --- | --- | --- | --- | --- | --- | --- |
| COc1cccc(-n2ncc3c(N/N=C/c4cccc(F)c4)ncnc32)c1 | 31.5 | 5.13 | 20.8 | -6.82 | -4.04 | 6.33 | 5.41 | 0.81 | 0.48 | -3.25 |
| O=C1NC(=O)C(c2ccccc2Cl)=C1Nc1cccc(O)c1 | 2.43 | 3.62 | 5.29 | 3.77 | 2.85 | 0.88 | 4.12 | 7.16 | 2.14 | 1.12 |
| O=C1NC(=O)C(N2CCc3ccccc32)=C1c1ccc(Cl)cc1 | 4.67 | 8.78 | 12.7 | 2.02 | 2.75 | 6.09 | 5.24 | 2.18 | 2.1 | 1.5 |
| O=C1NC(=O)C(c2ccc(Cl)cc2)=C1Nc1ccc(Cl)c(C(=O)O)c1 | 0.57 | 0.67 | 3.62 | 0.06 | -0.55 | 2.24 | 2.54 | -0.43 | -1.7 | -0.06 |
| O=C1Nc2ccc(C(=O)c3ccco3)cc2C1=Cc1cc(Cl)c(O)c(Cl)c1 | 20.7 | 5.82 | 17.4 | 4.15 | 4.7 | 5.71 | 3.98 | 1.08 | 2.14 | 1.31 |
| Fc1cccc(COc2ccc(Nc3ncnc4cc(-c5ccc[nH]5)sc34)cc2Cl)c1 | 4.86 | 3.68 | 9.04 | -6.59 | -4.84 | 5.37 | 6 | -0.19 | 0.95 | -2.3 |
| CS(=O)(=O)Nc1ccc(N/C=C2\C(=O)Nc3ccccc32)cc1 | 4.85 | -0.18 | 14.1 | -1.54 | 5.77 | -0.48 | 8.57 | -3.26 | -1.01 | -0.24 |
| NCc1ccc(-c2nc(-c3ccc(Cl)c(O)c3)c(-c3ccncc3)[nH]2)cc1 | 31.8 | 12.9 | 55.1 | -0.62 | -0.25 | 0.74 | 2.07 | -0.06 | -1.54 | 0.2 |
| c1cnn2ncc(-c3ccnc(Nc4ccc5c(c4)OCCO5)n3)c2c1 | 8.63 | 6.09 | 16.8 | 15 | 56.6 | 12.7 | 58.5 | 5.36 | 15.2 | 1.86 |
| [O-][S+]1CCN(Cc2ccc(-c3ccc4ncnc(Nc5ccc(OCc6ccccc6)c(F)c5)c4c3)o2)CC1 | 9.16 | 3.37 | 7.23 | 4.94 | 2.99 | 4.18 | 4.1 | 0.94 | 2.32 | 1.08 |
| Fc1cccc(COc2ccc(Nc3ncnc4sc(-c5cccs5)cc34)cc2Cl)c1 | 5.19 | 1.68 | 3.8 | 0.38 | 0.6 | 4.85 | 3.43 | -1.46 | -0.83 | 0.84 |
| Cc1ccc(C(=O)NC2CCCCC2)cc1-c1ccc(C(=O)NCC2CC2)cc1 | 0.78 | 5.78 | 7.52 | 1.73 | 5.21 | 3.35 | 1.48 | 3.13 | 2.14 | 1.95 |
| CCn1c(-c2nonc2N)nc2cncc(C(=O)N3CC[C@H](N)C3)c21 | 2.85 | 6.43 | 9.69 | 4.59 | 6 | 4.27 | 6.06 | 0.81 | 1.96 | 0.55 |
| O=C1NC(=O)C(c2cccc(Cl)c2)=C1Nc1ccc(O)c(Cl)c1 | 2.24 | 1.14 | 3.34 | -1.68 | 2.43 | 4.11 | 6.7 | 1.1 | 0.03 | 0.25 |
| CCN1CCC(CC(=O)Nc2n[nH]c3nc(-c4cccs4)c(Br)cc23)CC1 | -1.4 | -0.44 | 0.93 | -1.09 | 1.31 | -0.61 | -1.43 | -2.33 | 0.01 | -0.21 |
| CS(=O)(=O)CCNCc1nc(-c2ccc3ncnc(Nc4ccc(F)c(Cl)c4)c3c2)cs1 | 3.55 | 4.76 | 13.4 | 3.27 | 3.4 | -0.96 | -3.83 | 2.7 | 1.63 | 1.06 |
